Experimental data taken from PubChem BioAssay (NCATS).
Inconclusive results are not listed. A number with no mark means an inactive call. Activity calls are given as the source filed them. Calls follow the shape of the dose curve; as a rule, active = well fitted curve in the direction sought with a large enough effect; inconclusive = small, poorly fitted or top-dose-only effect, or another doubt; inactive = no such curve, though single readings can be large; an effect the other way counts as inactive or inconclusive.

These compounds were tested against Aldehyde dehydrogenase, mitochondrial (Homo sapiens) (UniProt P05091) (assay: qHTS for Inhibitors of the Aldehyde Dehydrogenase Family (ALDH2) Primary screen (AID 2061308;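 also: plate controls were vehicle for no effect and reference inhibitor for full effect; nearly all actives have a fitted effect of over 55% in size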)). Settings: ALDH2 enzyme inhibition qHTS, 1536-well; series mostly up to 56 µM; activity change, negative = inhibition: at the top concentration.

Row | Compound | activity change, negative = inhibition
1 | Cc1cc(C(C)Nc2ccccc2C(=O)O)c2nc(N3CCOCC3)cc(=O)n2c1 (configuration not stated) | -19.9%
2 | CC1CCCCCCCc2cc(O)cc(O)c2C(=O)O1 (configuration not stated) | -11.2%
3 | COc1cc(C)c(C(=O)Oc2cc(C)c(C(=O)Oc3cc(C)c(C(=O)NC(C)C(=O)O)c(O)c3)c(O[C@@H]3O[C@H](CO)[C@@H](O)[C@H](O)[C@H]3OC(C)=O)c2)c(OC)c1 (some centres not stated) | -4.12% [at 16.9 µM]
4 | CC1=C[C@H]2[C@@H](CC1=O)[C@H](C)C[C@H](O)[C@H]2C(C)C | -21.9%
5 | CCCOC(c1cc2nccc(C(=O)O)c2[nH]1)c1ccccc1Cl (configuration not stated) | -1.12%
6 | COC(=O)[C@]1(C)CCC[C@@]2(C)C(=O)CC[C@H]3C(=O)C=C(CC[C@@H]21)C3O (some centres not stated) | 2.03%
7 | C=C(C(=O)O)C1CC(O)C2(C)CCCC(C)(O)C2C1 (configuration not stated) | -1.63%
8 | C[C@@]12C(=O)N(c3ccc(C(=O)Nc4cccc5cccnc45)cc3)C(=O)[C@@H]1[C@@H]1C=C[C@H]2C1 | -0.568%
9 | COc1cc2c(cc1OC)N1C(=O)C[C@]34C=CCN5CC[C@@H]2[C@@H](CC3)[C@]514 | 4.21%
10 | C[C@H](O)C(O)(C(=O)OCc1ccccc1NC(=O)CCC(N)C(=O)O)[C@H](C)O (some centres not stated) | -1.87% [at 28 µM]
11 | O=S(=O)(NC1CCNCC1)c1cc(S(=O)(=O)c2ccccc2)ccc1C(F)(F)F | 4.51%
12 | COc1c2c(c(C)c3c1C(=O)OC3)OC1(C)CC(O)C34OC(OC)(CCC3(C)C1C2)OC4(C)CO (configuration not stated) | -11.2% [at 28 µM]

What follows are compounds tested against Retinaldehyde dehydrogenase 3 (Homo sapiens) (UniProt P47895) (assay: qHTS for Inhibitors of the Aldehyde Dehydrogenase Family (ALDH1A3) Primary screen (AID 2061315;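 also: plate controls were DMSO vehicle for no effect and reference inhibitor for full effect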)). Settings: ALDH inhibition qHTS; series mostly up to 56 µM; activity change, negative = inhibition: at the top concentration.

Row | Compound | activity change, negative = inhibition | Potency
13 | Nc1nc(Nc2ccc(S(N)(=O)=O)cc2)n(C(=S)Nc2c(F)cccc2F)n1 | 35.2% | –
14 | CC(=O)OC/C=C(\C)C(CC1C(C)=C(OC(C)=O)C(=O)C2C(C)(C)C(O)CCC12C)OC(C)=O (configuration not stated) | -5.78% [at 28 µM] | –
15 | CCC(C)C(=O)OC[C@H]1O[C@H](O[C@H]2O[C@H](CO)[C@@H](O)[C@H](O)[C@H]2O)[C@H](O)[C@@H](O)[C@@H]1O (some centres not stated) | 14% [at 28 µM] | –
16 | C=C1CC23CCC4[C@@](C)(CCC[C@@]4(C)C(=O)O)C2CCC1C3 (some centres not stated) | -5.07% | –
17 | O=C(O)/C=C/c1ccc(-c2ccc(O)c(C34CC5CC(CC(C5)C3)C4)c2)cc1 | 3.16% | –
18 | COc1ccc(C(O)C(C)OC2OC(CO)C(O)C(O)C2O)cc1 (configuration not stated) | 4.64% | –
19 | CCC(C)(O)C(O)C(=O)OCc1ccc(O[C@@H]2O[C@H](CO)[C@@H](O)[C@H](O)[C@H]2O)c(OC)c1 (some centres not stated) | 3.94% [at 28 µM] | –
20 | CC(C)c1cc(-c2ccc(F)c3ccccc23)nc(N)n1 | -0.526% | –
21 | OC[C@H]1O[C@@H](OC(CCCCc2ccc(O)cc2)CCc2ccc(O)cc2)[C@H](O[C@@H]2OC[C@](O)(CO)[C@H]2O)[C@@H](O)[C@@H]1O (some centres not stated) | 8.97% [at 16.9 µM] | –
22 | Cc1cc(O)cc(O[C@@H]2O[C@H](CO)[C@@H](O)[C@H](O)[C@H]2O)c1 | 11.8% | –
23 | CC(=O)O[C@@H]1[C@@H](O)[C@H](C)O[C@@H](O[C@H]2[C@@H]3C=CO[C@@H](O[C@@H]4O[C@H](CO)[C@@H](O)[C@H](O)[C@H]4OC(C)=O)[C@@H]3[C@@]3(CO)O[C@@H]23)[C@@H]1OC(=O)/C=C/c1ccc(O)cc1 | -21% [at 16.9 µM] | –
24 | CC(=O)OC[C@@]12[C@H](O)C[C@]3(C)C(=CCC4[C@@]5(C)CC[C@H](O[C@@H]6O[C@H](C(=O)O)[C@@H](O[C@@H]7O[C@H](CO)[C@@H](O)[C@H](O)[C@H]7O)[C@H](O)[C@H]6O[C@@H]6O[C@H](CO)[C@@H](O)[C@H](O)[C@H]6O)[C@](C)(CO)C5CC[C@]43C)[C@@H]1CC(C)(C)[C@@H](OC(C)=O)[C@@H]2O (some centres not stated) | 7.34% [at 16.9 µM] | –
25 | Nc1nc(O)c(C2=C3C(=Nc4ccccc43)C(=O)NCC2)[nH]1 | -1.44% | –
26 | CC1=C2C(=O)O[C@@H](c3ccoc3)[C@]2(C)CCC1 | – | inactive
27 | COC(=O)C1=CO[C@@H](O[C@@H]2O[C@H](CO)[C@@H](O)[C@H](O)[C@H]2O)[C@@H]2C(CO)=CC[C@]12O | -6.21% [at 28 µM] | –
28 | C/C=C(\C)C(=O)O[C@H]1C=CC(=O)O[C@H]1/C=C/[C@H](O)[C@@H](C)O | 1% | –
29 | Fc1ccccc1-c1nc2ccn(Cc3ccc(-c4ccc(C(F)(F)F)cc4C(F)(F)F)nn3)cc-2n1 | 13.1% | –
30 | C=CC(C)(O)CC/C=C(\C)C(=O)OC1C(O)C(CO)OC(OC(=O)C23CCC(C)(C)CC2C2=CCC4C5(C)CCC(OC6OC(COC7OCC(OC(C)=O)C(O)C7OC7OC(COC(C)=O)C(O)C(O)C7O)C(O)C(O)C6O)C(C)(C)C5CCC4(C)C2(C)C(O)C3O)C1OC1OCC(OC2OCC(O)C(OC3OCC(O)C(O)C3O)C2O)C(O)C1O (configuration not stated) | 15% [at 11.2 µM] | –
31 | CC(CO)C1CCC2(C)CC3C(CO)CC(O)C3C(C)(O)C/C=C/12 (configuration not stated) | 10.8% | –
32 | C=C1CCC2C(C)(C(=O)O)CCCC2(C)C1CCC(C)CC(=O)O (configuration not stated) | -3.5% | –

Row | Compound | activity change, negative = inhibition | Potency
33 | CC(C)CN(C[C@@H](O)[C@H](Cc1ccccc1)NC(=O)O[C@@H]1CO[C@H]2OCC[C@H]21)S(=O)(=O)c1ccc(N)cc1 | -10.8% | –
34 | CC1=C2CC3OC3(C)CCC3OC3(C)CC2OC1=O (configuration not stated) | -0.0258% | –
35 | CC(C)=CC[C@H]1O[C@]2(O)C([C@H]3CCC4[C@@]5(C)CC[C@H](O[C@@H]6O[C@H](CO)[C@H](O)[C@H](O[C@@H]7O[C@H](CO)[C@@H](O)[C@H](O)[C@H]7O)[C@H]6O[C@@H]6O[C@@H](C)[C@H](O)[C@@H](O)[C@H]6O)C(C)(C)C5CC[C@@]4(C)[C@]3(C)[C@H]2O)[C@@]1(C)O (some centres not stated) | -23.6% [at 16.9 µM] | –
36 | CC(=O)OC1C(O)C(C)(O)C(/C=C/C(=O)O)C2(C)CCCC(C)(C)C12 (configuration not stated) | 12% | –
37 | C[C@@H]1C(=O)O[C@H]2[C@H](O)C34[C@H]5C[C@@H](C(C)(C)C)C36[C@@H](OC(=O)[C@@H]6O)O[C@@]4(C(=O)O5)[C@@]12O (some centres not stated) | -0.521% [at 28 µM] | –
38 | CC1(C)CC2C(O)c3cocc3CC(C)(O)C2C1 (configuration not stated) | 13.4% | –
39 | C/C(=C\CCC(C)CCO)C(=O)OC1(C)CCC2C(C(=O)O)=COC(OC3OC(CO)C(O)C(O)C3O)C21 (configuration not stated) | 16.4% [at 28 µM] | –
40 | CC(C)[C@@H](C(=O)O)N1Cc2c(cc(O)c3c2O[C@]2(C3)[C@H](C)CCC3C(C)(C)[C@H](O)[C@H](O)C[C@@]32C)C1=O (some centres not stated) | 2.83% [at 28 µM] | –
41 | Cc1cc(C(C)Nc2ccccc2C(=O)O)c2nc(N3CCOCC3)cc(=O)n2c1 (configuration not stated) | -1.21% | –
42 | CC1CCCCCCCc2cc(O)cc(O)c2C(=O)O1 (configuration not stated) | 11.3% | –
43 | COc1cc(C)c(C(=O)Oc2cc(C)c(C(=O)Oc3cc(C)c(C(=O)NC(C)C(=O)O)c(O)c3)c(O[C@@H]3O[C@H](CO)[C@@H](O)[C@H](O)[C@H]3OC(C)=O)c2)c(OC)c1 (some centres not stated) | -8.42% [at 16.9 µM] | –
44 | CC1=C[C@H]2[C@@H](CC1=O)[C@H](C)C[C@H](O)[C@H]2C(C)C | -24.4% | –
45 | CCCOC(c1cc2nccc(C(=O)O)c2[nH]1)c1ccccc1Cl (configuration not stated) | -0.175% | –
46 | COC(=O)[C@]1(C)CCC[C@@]2(C)C(=O)CC[C@H]3C(=O)C=C(CC[C@@H]21)C3O (some centres not stated) | -4.78% | –
47 | C=C(C(=O)O)C1CC(O)C2(C)CCCC(C)(O)C2C1 (configuration not stated) | -14.5% | –
48 | C[C@@]12C(=O)N(c3ccc(C(=O)Nc4cccc5cccnc45)cc3)C(=O)[C@@H]1[C@@H]1C=C[C@H]2C1 | 3.53% | –
49 | COc1cc2c(cc1OC)N1C(=O)C[C@]34C=CCN5CC[C@@H]2[C@@H](CC3)[C@]514 | -6.36% | –
50 | C[C@H](O)C(O)(C(=O)OCc1ccccc1NC(=O)CCC(N)C(=O)O)[C@H](C)O (some centres not stated) | -4.32% [at 28 µM] | –
51 | O=S(=O)(NC1CCNCC1)c1cc(S(=O)(=O)c2ccccc2)ccc1C(F)(F)F | -8.48% | –
52 | COc1c2c(c(C)c3c1C(=O)OC3)OC1(C)CC(O)C34OC(OC)(CCC3(C)C1C2)OC4(C)CO (configuration not stated) | -7.2% [at 28 µM] | –
